USP1 inh: USP1/UAF1 (human) deubiquitinase inhibition; O94782; recombinant USP1/UAF1, Ub-Rhodamine cleavage fluorescence; Potency, µM (series often up to 57.1 µM), without a hit: at the top dose activity change, negative = inhibition, hits mostly inhibitors; hit rate 0.23% among 390,000; active means well fitted inhibition curve with a large enough effect; inconclusive means small, poorly fitted or top-dose-only effect; inactive means no such curve, though single readings can be large or run the other way; further: potency means the concentration at half of the fitted maximal effect; on the % scale 0 is the no-effect control and ±100 the full control effect; nearly all actives have a fitted effect of over 60% in size
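In this screen, compounds sit with the deubiquitinase complex (1nM) for 15 min at room temperature before Ub-Rho is added at 150nM final. Fluorescence rise is then followed for 6 reads every 60 seconds.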
D1 antagonist: blocks dopamine activation of the human D1 receptor; P21728; HEK293 TREx D1 cells, calcium flux, dopamine EC80; active compounds read low; activity change, negative = inhibition, % at 10 µM; hit rate 3.2% among 360,000; in the data active means activity change below about -30%; further: on the % scale 0 is the no-effect control and ±100 the full control effect
Target sequence (P21728 whole entry, looked up): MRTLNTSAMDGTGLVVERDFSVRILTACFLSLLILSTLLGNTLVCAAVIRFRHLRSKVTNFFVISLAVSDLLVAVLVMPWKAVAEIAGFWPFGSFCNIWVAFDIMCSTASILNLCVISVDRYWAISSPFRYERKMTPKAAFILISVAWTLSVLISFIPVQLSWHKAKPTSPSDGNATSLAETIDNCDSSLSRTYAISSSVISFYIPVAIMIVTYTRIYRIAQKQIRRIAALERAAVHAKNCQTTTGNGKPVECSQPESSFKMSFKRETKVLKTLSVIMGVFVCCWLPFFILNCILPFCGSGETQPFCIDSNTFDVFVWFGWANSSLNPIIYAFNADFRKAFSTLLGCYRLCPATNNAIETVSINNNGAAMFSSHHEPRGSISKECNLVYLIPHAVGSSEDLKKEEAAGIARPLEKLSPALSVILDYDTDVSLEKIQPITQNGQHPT
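HEK293 T-REx cells expressing inducible, force-coupled D1 receptor; no-wash Ca dye, 30–90 min RT. Cmpd → 180 s read at 1 Hz → EC80 DA → 180 s read.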
TRHR PAM: allosteric enhancers of human TRH receptor; P34981; TRHR cells, fluo-8 calcium fluorescence, EC20 TRH enhancement; enhancement, % at 2 µM; hit rate 0.66% among 360,000; in the data active means enhancement above about 30%; further: 0% is about no effect
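Enhancer read-out: after compound pinning and an initial kinetic agonist-mode read, an EC20 of TRH (10 nM final) was injected and fluo-8 calcium signal (Ex 480/Em 530) followed at 1 s/cycle for 100 cycles in TRHR-expressing cells.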
TRHR agonist: agonists of human TRH receptor; P34981; TRHR cells, calcium flux fluo-8, FDSS agonist mode; activation, % at 2 µM; hit rate 0.18% among 360,000; AID 493084; further: 0% is about no effect
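Read-out: compound-evoked intracellular calcium rise in TRHR cells, fluo-8 dye, kinetic FDSS fluorescence at 1 s/cycle following a 10-cycle baseline. Cells cultured overnight before dye loading (30 min–1.5 h, RT).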
D1 PAM: potentiators of human D1 dopamine receptor; HEK293 TREx D1 cells, calcium flux, dopamine EC20 potentiation; P21728; potentiation, % at 10 µM; hit rate 0.036% among 360,000; in the data active means potentiation above about 30%; further: 0% is about no effect
D1 ag: activates the human D1 dopamine receptor. P21728. hit rate 1% among 360,000. HEK293 T-REx D1 cells, calcium flux, agonist mode. AID 504660. activation, % at 2 µM; further: 0% is about no effect
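Agonism was scored from calcium flux recorded over 180 s (1 read/s) after pintool compound addition, following a 10-cycle baseline. Cells were inducible force-coupled HEK293 TREx D1, plated overnight at 30 C and loaded with no-wash calcium dye.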
Starred values were filed as active, the others as inactive; ? = inconclusive; nt = no result shown; ! = not active in a repeat. Sampled rows, rich in hits. Any-hit rate of the full collection: about 4.4%. Unless noted, no stated cut-off is given here; in the data, active means activation above about 30%; inactive means the rest.

SMILES	USP1 inh	D1 antagonist	TRHR PAM	TRHR agonist	D1 PAM	D1 ag
COc1ccc(/C=N/NC(=O)CC#N)cc1Oc1nc(Cl)ncc1F	5%	-8	11	1	-4	10
CC(=O)N1CC(C)Sc2ccc(S(=O)(=O)NCCc3ccc(C)cc3)cc21 (configuration not stated)	-20%	-2	-1	0	-3	31*
Cc1ccc(C(=O)N2CCC(C(=O)c3ccc(F)cc3)CC2)cc1	7%	nt	nt	nt	nt	nt
COc1cc2c(=O)n(CCC(=O)NCC3CCCO3)c(=O)n(CC(=O)c3ccc(Cl)cc3)c2cc1OC (configuration not stated)	-10%	-30*	1	0	-7	0
COc1cc(/C=C/C(=O)NC(=O)c2ccccc2O)ccc1O	-22%	3	3	-3	-11	-1
Cc1cc(C)c2c(n1)SCCN2C(=O)Nc1ccc(C(=O)Nc2cc(Cl)ccc2C)cc1	-14%	-33*	3	0	-2	4
Cc1ccccc1N1CCN(CCCCN2C(=O)C3CCCN3C2=O)CC1 (configuration not stated)	-4%	-57*	1	1	-11	7
O=C(CCCN1C(=O)c2cccnc2C1=O)Nc1ccc(Br)cc1	-8%	-55*	9	0	-5	-1
O=C(NCc1ccccc1Cl)c1ccc2c(c1)nnn2C1CCCC1	5%	-34*	2	0	-4	7
CCCCCn1c(C(C)NC(=O)CCC)nc2ccccc21 (configuration not stated)	-7%	-30*	0	-1	-5	0
Nc1nc(COC(=O)CCC(=O)c2ccccc2)nc(Nc2ccccc2)n1	-24%	-32*	0	0	-11	3
CN(C)CC/C=C1/c2ccccc2Sc2ccc(Cl)cc21	4%	-96*	-7	1	-9	16
O=C(Nc1ccccc1)C1=C[C@@H](c2coc3ccccc3c2=O)C[C@@H](OCc2ccc(CO)cc2)O1	-10%	-37*	0	0	-4	-3
Cc1ccc(-c2noc(CCC(=O)NCCCN3CCN(c4cccc(Cl)c4)CC3)n2)cc1	-28%	-73*	-1	0	-9	82*
COC(=O)c1ccc(N=C2SCC(=O)N2C)cc1	-14%	-9	37*	0	-18	1
COc1ccc(OC)c(C(=O)c2coc3ccc(O)cc23)c1	-8%	-2	40*	-1	-1	5
CN(C)c1ccc(/C=C2\C(=N)N3C(=NC2=O)Sc2cc(S(C)(=O)=O)ccc23)cc1	nt	-8	2	34*	-1	78*
NCC(c1ccccc1Cl)c1c[nH]c2ccccc12 (configuration not stated)	-17%	-9	1	1	-2	17
COC(=O)c1c(C)oc2ccc(N(C(=O)c3ccncc3)S(=O)(=O)c3ccc(Br)cc3)cc12	-27%	-37*	-10	1	0	12
CCC(C(=O)Nc1cc(OC)c(NC(=O)c2ccccc2)cc1OC)c1ccccc1 (configuration not stated)	-25%	-6	2	-2	-1	7
COC(=O)c1cc2sc(Cl)cc2n1Cc1nc(-c2ccccc2C)oc1C	-14%	-7	-1	0	0	1
Cn1cnc(S(=O)(=O)N2CCC(C(=O)Nc3ccc(F)cc3F)CC2)c1	?	-7	0	0	1	-2
Cc1nc(-c2ccccc2)sc1-c1ccc(SCC(=O)NCc2ccccc2Cl)nn1	?	-3	11	1	1	3
Cc1cc(Cl)ccc1NC(=O)CN1C(=O)COc2ccc(S(=O)(=O)N3CCC(C)CC3)cc21	-23%	9	-3	0	-1	2
O=C(Nc1cccc(F)c1)NC1CC2CCCC(C1)N2C1CC1 (configuration not stated)	-9%	-34*	0	0	-10	3
SMILES	USP1 inh	D1 antagonist	TRHR PAM	TRHR agonist	D1 PAM	D1 ag
O=C(C1CCC1)N1CCN(c2ccc(C(F)(F)F)cc2[N+](=O)[O-])CC1	-10%	-40*	6	1	-8	10
O=C(Cn1c(=O)n(-c2ccccc2)c(=O)c2ccc(C(=O)NCc3ccc4c(c3)OCO4)cc21)Nc1ccc(F)c(Cl)c1	-12%	-4	-8	2	1	2
CCCN(Cc1cc2ccc(C)cc2[nH]c1=O)C(=O)c1ccccn1	1%	-4	-5	0	3	2
Cc1cc(NC2CCCCC2)nc2ccccc12	-21%	-33*	-5	1	-6	23
COc1ccc(-n2c(SCC(=O)NCC3CCCO3)nc3c([nH]c4ccccc43)c2=O)cc1 (configuration not stated)	-19%	-31*	2	-1	-2	0
COc1cc(Cl)c(C)cc1Nc1nc2ccccc2n2cnnc12	-1%	-13	6	-1	0	1
O=C(C1CCN(c2nc3ccccc3[nH]2)CC1)N1CCN(c2cccc(Cl)c2)CC1	-21%	-16	4	-1	-4	15
COc1ccc(C)cc1NC(=O)Nc1ccc2c(c1)CCC2	-26%	-44*	0	0	-4	0
COc1ccc(CCNc2ncnc3c2cnn3-c2ccc(F)cc2)cc1	-12%	-38*	-8	0	-4	-2
Cc1ccccc1OCC(=O)OCC(=O)c1ccc(OC(=O)c2ccccc2)cc1	-16%	-14	7	5	-4	24
Cc1cccc(Cn2c(=O)n3nc(-c4ccccc4)nc3c3ccccc32)c1	-24%	11	-1	0	1	2
COc1ccc(-c2noc(CSc3nnc(C)n3-c3ccc(F)cc3)n2)cc1	?	-29	-6	0	0	4
O=C(Nc1ccc(F)cc1)c1ccc(Cn2nc(N3CCN(c4ccccc4)CC3)ccc2=O)o1	?	-32*	1	-1	-5	1
CCC(C)NC(=S)N1CCN(C(c2ccccc2)c2ccccc2)CC1 (configuration not stated)	-12%	-31*	6	0	-4	0
Cc1cccc2c(=O)cc(CSCC(=O)Nc3ccc(Cl)cc3)[nH]c12	6%	-2	2	0	-1	-1
Cc1ccc(CNC(C)c2ccccc2)s1 (configuration not stated)	-6%	7	-4	-1	-4	-1
CCc1ccc(CN2CCCC(CNC(=O)c3cc(OC)cc(OC)c3)C2)cc1 (configuration not stated)	-29%	-37*	-4	0	0	9
Cc1ccc(/C=N/NC(=O)Cn2cnc3ccccc32)o1	-2%	-11	1	0	5	2
Cc1ccc(C(=O)Nc2ccc(C)c(S(=O)(=O)N3CCOCC3)c2)c(C)c1	-16%	-42*	5	0	-12	6
O=C1CN(C(=O)CSc2nc3ccccc3c(=O)n2Cc2ccc(F)cc2)c2ccccc2N1	-14%	-59*	-6	0	-8	10
Cc1csc(CNc2ncnc3ccc(-c4ccoc4)cc23)c1	nt	-63*!	2	-1	10	11
CCOc1ccc(NC(=O)CC2C(=O)N(c3ccccc3)C(=O)N2Cc2cccc(OC)c2)cc1 (configuration not stated)	-14%	4	2	-1	-1	0
N#Cc1ccc(COc2cccnc2[N+](=O)[O-])cc1	-6%	-7	-8	0	-7	2
